Screening results: PubChem BioAssay, Sanford-Burnham Center for Chemical Genomics
C8 TRAIL sens – caspase-8 TRAIL sensitization; NB7+C8 cells + TRAIL, ATPlite viability luminescence; inhibition (viability loss, TRAIL sensitization), % at 10 µM; 360,000 compounds, 1% hits;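 active = compounds causing at least 50% loss of cell viability in the single-dose screen, relative to plate controls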
PPC-1+TRAIL kill – kills PPC-1 cancer cells in the presence of TRAIL | PPC-1 cells + TRAIL, ATPLite viability luminescence | cell killing (% activity), % at 4 µM or 5 µM | 220,000 compounds, 0.41% hits;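 active = cell killing above 50% in the first pass at 4 µM, then a duplicate retest at 5 µM averaging 50% or more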
SENP6 block – inhibitors of human SENP6 protease; 330,000 compounds, 1.8% hits; Q9GZR1; inhibition, % at 10 µM; AID 2599; Recombinant SENP6 catalytic domain, aminoluciferin luminescence;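 active = inhibition above about 50% at the single tested dose, limit read from the data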
Target sequence (Q9GZR1 628-1112 limits assumed): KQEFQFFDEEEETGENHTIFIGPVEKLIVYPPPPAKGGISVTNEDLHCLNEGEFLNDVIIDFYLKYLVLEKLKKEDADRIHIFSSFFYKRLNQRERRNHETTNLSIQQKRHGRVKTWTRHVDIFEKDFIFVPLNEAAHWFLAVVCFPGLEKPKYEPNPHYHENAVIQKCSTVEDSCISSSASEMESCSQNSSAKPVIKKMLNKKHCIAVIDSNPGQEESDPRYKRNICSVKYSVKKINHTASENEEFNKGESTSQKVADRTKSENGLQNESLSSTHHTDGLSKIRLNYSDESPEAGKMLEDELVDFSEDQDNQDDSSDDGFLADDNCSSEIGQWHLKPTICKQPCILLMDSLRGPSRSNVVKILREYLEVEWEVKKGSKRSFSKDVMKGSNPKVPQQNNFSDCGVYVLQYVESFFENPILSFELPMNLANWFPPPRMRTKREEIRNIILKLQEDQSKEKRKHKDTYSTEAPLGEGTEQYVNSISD
SENP8 block-1 – inhibitors of human SENP8 protease; Q96LD8; 330,000 compounds, 1.2% hits; purified SENP8, Z-RLRGG-aminoluciferin cleavage, luminescence; inhibition, % at 10 µM; AID 2540; in the data active = inhibition above about 50%
Target sequence (Q96LD8 whole entry, looked up): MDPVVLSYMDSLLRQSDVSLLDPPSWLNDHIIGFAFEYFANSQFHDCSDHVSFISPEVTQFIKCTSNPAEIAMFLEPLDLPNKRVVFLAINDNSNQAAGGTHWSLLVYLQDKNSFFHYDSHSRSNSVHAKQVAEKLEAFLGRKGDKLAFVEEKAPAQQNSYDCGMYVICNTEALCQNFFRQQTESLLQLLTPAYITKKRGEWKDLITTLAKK
SENP7 inh – blocks the human protease SENP7. inhibition, % at 5 µM. 330,000 compounds, 1.5% hits. Q9BQF6. recombinant SENP7, Z-RLRGG-aminoluciferin luminescence, 40 min;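 active = inhibition above about 50% at the single test dose, limit read from the data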
SENP8 block-2 – blocks human SENP8 cleavage of Nedd8 substrate | Q96LD8 | recombinant SENP8, Nedd8 substrate fluorescence | inhibition, % at 20 µM | 360,000 compounds, 0.64% hits | AID 602440; in the data active = inhibition mostly above about 40%, no sharp cut-off; inactive = mostly below about 27%
PPC1 cytotox – kills PPC-1 cells | shares compounds with PPC-1+TRAIL kill | PPC-1 viability, ATPlite luminescence, overnight | cytotoxicity, % at 5 µM | 1,200 compounds, 50% hits;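 active = reconfirmed compounds whose average cytotoxicity reaches 50% or more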
SENP8 conf-1 – confirmation of human SENP8 protease inhibitors | shares compounds with SENP7 inh | inhibition, % at 12.5 µM | 6,200 compounds, 40% hits | Recombinant SENP8, Z-RLRGG-aminoluciferin luminescence, 60 min;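 active = mean inhibition across replicates above about 50%, limit read from the data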
SENP6 conf – human SENP6 inhibition, confirmed; shares compounds with SENP7 inh; recombinant SENP6, Z-RLRGG-aminoluciferin luminescence; inhibition, % at 12.5 µM; 6,200 compounds, 58% hits; AID 488915
SENP7 confirm – confirmation of human SENP7 protease inhibitors; shares compounds with SENP7 inh; recombinant SENP7, Z-RLRGG-aminoluciferin luminescence, 40 min; inhibition, % at 12.5 µM; 6,200 compounds, 69% hits; AID 488917
Casp3 SENP sel – caspase-3 inhibition (SENP selectivity assay); purified caspase-3, Z-DEVD-aminoluciferin luminescence, 60 min; inhibition, % at 12.5 µM; shares compounds with SENP7 inh; 6,200 compounds, 60% hits;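 active = mean inhibition above about 50%, limit read from the data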
SENP luc ctr – counter-screen for SENP inhibitors: luminescence interference; shares compounds with SENP7 inh; Pre-incubated SENP8/Z-RLRGG-aminoluciferin, luciferase luminescence interference; inhibition, % at 12.5 µM; 6,200 compounds, 39% hits; AID 488919;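 active = mean inhibition above about 50% when retested at one dose, limit read from the data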
SENP8 conf-2 – SENP8 (human) inhibition, single concentration confirmation. shares compounds with SENP8 block-2. purified SENP8, Nedd8-AMC/pro-Nedd8 cleavage fluorescence, 30 min. inhibition, % at 25 µM. 1,400 compounds, 15% hits. AID 624319; in the data active = inhibition mostly above about 39%, no sharp cut-off; inactive = mostly below about 34%
Large screens that a line does not name were inactive (follow-up assays come after a bar, where shown). This is a sample that favours compounds with a hit; in the whole collection about 3% have one here.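 Rule for the calls, unless noted: active = mean inhibition above about 50% in the one-dose retest (limit read from the data); inactive = the rest.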

CCn1c(C(=O)N2CCc3ccccc3C2)cc2oc3ccccc3c21	none | PPC1 cytotox inactive
CCOC(=O)c1cnc2c(N=Nc3ccccc3)c(N)nn2c1N	C8 TRAIL sens 68.6, PPC-1+TRAIL kill 58.2, SENP7 inh 70.1 | PPC1 cytotox 59.0 | SENP8 conf-1 inactive | SENP6 conf inactive | SENP7 confirm inactive | Casp3 SENP sel inactive | SENP luc ctr inactive
Cc1ccc2c(c1)N=C(c1ccc(F)cc1)CO2	SENP6 block 98, SENP8 block-1 95, SENP7 inh 97 | SENP8 conf-1 inactive | SENP6 conf 97 | SENP7 confirm 102 | Casp3 SENP sel 91 | SENP luc ctr inactive
O=C(NCCCN1CCCC1=O)c1cccc(C(F)(F)F)c1	none | PPC1 cytotox inactive
c1cc2c(cc1C1=NNC(=NC3CC3)SC1)OCCO2	C8 TRAIL sens 91.7, PPC-1+TRAIL kill 88.6, SENP6 block 97.1, SENP8 block-1 96.3, SENP7 inh 96.7 | PPC1 cytotox 87.5 | SENP8 conf-1 98.3 | SENP6 conf 99.0 | SENP7 confirm 102.2 | Casp3 SENP sel 98.0 | SENP luc ctr 96.0
Cc1ccccc1-c1cc2nc(-c3ccc([N+](=O)[O-])cc3)cc(=O)n2[nH]1	none
Cc1ccc(C(=O)N/N=C/c2ccc([N+](=O)[O-])s2)cc1	SENP8 block-2 44 | PPC1 cytotox inactive | SENP8 conf-2 inactive
COc1ccc(-c2cc(=O)c3cc(OC)ccc3o2)cc1	C8 TRAIL sens 66, PPC-1+TRAIL kill 66, SENP6 block 92, SENP8 block-1 88, SENP7 inh 98 | PPC1 cytotox 68 | SENP8 conf-1 inactive | SENP6 conf inactive | SENP7 confirm inactive | Casp3 SENP sel inactive | SENP luc ctr inactive
COc1ccc(N/C(=N\c2nc(C)cc(C)n2)NC(=O)C(C)C)cc1OC	none | PPC1 cytotox inactive
C[C@H]1CN([C@@H](C)CO)C(=O)CCCn2nncc2CO[C@@H]1CN(C)S(=O)(=O)c1ccc(-c2ccccc2)cc1	none (no result: PPC-1+TRAIL kill, SENP6 block, SENP8 block-1, SENP7 inh)
Clc1ccc2nc(-c3ccc4c(c3)OCO4)cn2c1	C8 TRAIL sens 78.9, PPC-1+TRAIL kill 79.8, SENP6 block 75.4, SENP8 block-1 78.2, SENP7 inh 79.3 | PPC1 cytotox 74.3 | SENP8 conf-1 inactive | SENP6 conf 86.0 | SENP7 confirm 69.7 | Casp3 SENP sel 63.8 | SENP luc ctr inactive
NC(=O)c1ccccc1N/C=C/C(=O)c1ccc(Cl)cc1	C8 TRAIL sens 88, PPC-1+TRAIL kill 84, SENP6 block 84, SENP8 block-1 64, SENP7 inh 93 | PPC1 cytotox 84 | SENP8 conf-1 inactive | SENP6 conf 78 | SENP7 confirm 76 | Casp3 SENP sel 90 | SENP luc ctr inactive
CCOc1cc(S(=O)(=O)NCc2ccccc2)ccc1F	none | PPC1 cytotox inactive
COc1ccc(-c2cn3c4c(sc3n2)CCCC4)cc1	C8 TRAIL sens 79, PPC-1+TRAIL kill 76, SENP6 block 57, SENP7 inh 53 | PPC1 cytotox 74 | SENP8 conf-1 69 | SENP6 conf 68 | SENP7 confirm 89 | Casp3 SENP sel 54 | SENP luc ctr inactive
COC(=O)c1ccc2nc(-c3cccc(N)c3)cn2c1	C8 TRAIL sens 72, PPC-1+TRAIL kill 66, SENP7 inh 66 | PPC1 cytotox 67 | SENP8 conf-1 60 | SENP6 conf 62 | SENP7 confirm 86 | Casp3 SENP sel 86 | SENP luc ctr 69
CC(=O)NC(c1cccc(F)c1)c1nc(-c2cc(F)cc(Cl)c2)cs1 (centres undefined)	none (no result: PPC-1+TRAIL kill, SENP6 block, SENP8 block-1, SENP7 inh)
O=C(Nc1nc2ccccc2[nH]1)c1ccccc1	C8 TRAIL sens 84, PPC-1+TRAIL kill 62, SENP6 block 96, SENP8 block-1 90, SENP7 inh 93 | PPC1 cytotox 60 | SENP8 conf-1 82 | SENP6 conf 91 | SENP7 confirm 100 | Casp3 SENP sel 96 | SENP luc ctr inactive
Cc1ccc(-c2nc(N/N=C/c3cccnc3)c3ccccc3n2)cc1	C8 TRAIL sens 91, PPC-1+TRAIL kill 91, SENP6 block 88, SENP8 block-1 87, SENP7 inh 90 | PPC1 cytotox 85 | SENP8 conf-1 inactive | SENP6 conf 77 | SENP7 confirm 76 | Casp3 SENP sel 84 | SENP luc ctr inactive
Cc1cccc(N=C2NN=C(c3ccc4c(c3)OCCO4)CS2)c1	none | PPC1 cytotox inactive
CCN(CC)CCn1nc2c3c(cccc3c1=O)-c1ccccc1-2	none | PPC1 cytotox inactive
CCOC(=O)C1=CCC(c2cc3ccccc3[nH]2)NC1 (centres undefined)	none (no result: PPC-1+TRAIL kill, SENP6 block, SENP8 block-1, SENP7 inh)
COC(=O)[C@H](CC(C)C)N(Cc1ccccc1)S(=O)(=O)N(Cc1ccc(OC)cc1)[C@@H](CC(C)C)C(=O)OC	none (no result: PPC-1+TRAIL kill)
COc1cccc(NC(=O)Nc2ccc3c(c2)nc(C)n3C)c1	C8 TRAIL sens 82, PPC-1+TRAIL kill 75, SENP6 block 91, SENP8 block-1 78, SENP7 inh 90 | PPC1 cytotox 72 | SENP8 conf-1 86 | SENP6 conf 85 | SENP7 confirm 98 | Casp3 SENP sel 94 | SENP luc ctr 86
COc1ccccc1NC(=O)N(C)C[C@@H]1OCc2cnnn2CCCC(=O)N([C@H](C)CO)C[C@H]1C	none (no result: PPC-1+TRAIL kill, SENP6 block, SENP8 block-1, SENP7 inh)
C(=N\Nc1ccc2ccccc2n1)/c1ccc2c(c1)OCCO2	C8 TRAIL sens 81, PPC-1+TRAIL kill 71, SENP6 block 78, SENP8 block-1 84 | PPC1 cytotox 75 | SENP8 conf-1 98 | SENP6 conf 100 | SENP7 confirm 104 | Casp3 SENP sel 98 | SENP luc ctr 85
Cc1ccc(C(=O)Nc2nnc(NC(=S)Nc3ccccc3)s2)cc1	none
Cc1ccc(C(C)C)cc1C(=O)CC1(O)C(=O)N(C)c2ccccc21 (centres undefined)	none | PPC1 cytotox inactive
C/C(=N/OCC(=O)Nc1ccc(C)cc1C)c1cccs1	none | PPC1 cytotox inactive
COc1ccc(C(c2c(C)n(C)n(-c3ccccc3)c2=O)c2c(C)n(C)n(-c3ccccc3)c2=O)cc1OC	none (no result: PPC-1+TRAIL kill)
COc1ccc(-c2nsc3c(N4CCCCC4)ncnc23)cc1	C8 TRAIL sens 84.9, PPC-1+TRAIL kill 78.6, SENP6 block 66.6, SENP8 block-1 91.9, SENP7 inh 95.1 | PPC1 cytotox 77.9 | SENP8 conf-1 inactive | SENP6 conf inactive | SENP7 confirm inactive | Casp3 SENP sel inactive | SENP luc ctr inactive
